From the supplement of paper PMC11738630 come the findings set out here.

The test system of this test is Salmonella enterica serovar Typhimurium 14028s. Nature of the test: approximate change in surviving CFU after surface colonization relative to water-only control (log10 CFU/mL change); higher = more surviving bacteria (less inhibition of surface colonization). Conditions: not stated (Biolog proprietary concentration), surface: plastic 96-well plate, 20-24 h at 25 °C.

Turning to `CC(=O)N[C@@H](CO)[C@@H](O)[C@H](O)[C@H](O)CO` [N-Acetyl-D-Glucosaminitol], under “Biolog plate: PM2, Biolog well: D9”, the “approximate change in surviving CFU (log10)” value (“approximate change … (log10)” below) amounted to 0.944.

Turning to `O=C(O)C(=O)O` [Oxalic Acid], the “approximate change … (log10)” value (Biolog plate: PM2, Biolog well: F4) amounted to 0.429.

Take `O=C(O)[C@@H](O)[C@H](O)C(=O)O` [D-Tartaric Acid]: the “approximate change … (log10)” value (Biolog plate: PM2, Biolog well: F11) turned out to be 0.944.

Take `O=C(CO)CO` [Dihydroxy Acetone]: the “approximate change … (log10)” value (Biolog plate: PM2, Biolog well: H9) is -4.4.

In the case of `CC(O)C(C)O` (stereo unspecified) [2,3-Butanediol], the “approximate change … (log10)” value (Biolog plate: PM2, Biolog well: H10) is -0.708.

In the case of `N` [Ammonia], the “approximate change … (log10)” value (Biolog plate: PM3, Biolog well: A2) was determined as 0.0644.

For the compound `NCCCC[C@@H](N)C(=O)O` [D-Lysine], for the setting “Biolog plate: PM3, Biolog well: C7”, the “approximate change … (log10)” value was -0.107.

On to `CCCCCN` [N-Amylamine], for which, for the setting “Biolog plate: PM3, Biolog well: D6”, the “approximate change … (log10)” value was -0.708.

With `CCN` [Ethylamine], the “approximate change … (log10)” value (Biolog plate: PM3, Biolog well: D8) was -1.89.

On to `NCCO` [Ethanolamine], for which the “approximate change … (log10)” value (Biolog plate: PM3, Biolog well: D9) is -0.408.

As to `NCCc1ccccc1` [B-Phenylethyl-amine], the “approximate change … (log10)” value (Biolog plate: PM3, Biolog well: E2) is -0.129.

As for `CC(=O)N[C@@H]1C(O)O[C@H](CO)[C@@H](O)[C@@H]1O` (stereo partly drawn) [N-Acetyl-D-Mannosamine], the “approximate change … (log10)” value (Biolog plate: PM3, Biolog well: F1) worked out at 0.15.

For `Nc1[nH]cnc2ncnc1-2` [Adenine], under “Biolog plate: PM3, Biolog well: F2”, the “approximate change … (log10)” value is -0.515.

Take `Nc1nc2[nH]cnc2c(=O)[nH]1` [Guanine]: the “approximate change … (log10)” value (Biolog plate: PM3, Biolog well: F6) is -2.83.

With `Nc1nc2c(ncn2[C@@H]2O[C@H](CO)[C@@H](O)[C@H]2O)c(=O)[nH]1` [Guanosine], the “approximate change … (log10)” value (Biolog plate: PM3, Biolog well: F7) is -0.172.

Regarding `Cc1c[nH]c(=O)[nH]c1=O` [Thymine], the “approximate change … (log10)” value (Biolog plate: PM3, Biolog well: F8) was -0.58.

Turning to `C[C@H](N)C(=O)N[C@@H](CCC(N)=O)C(=O)O`, the “approximate change … (log10)” value (Biolog plate: PM3, Biolog well: H2) came out at 0.0644.

Consider `C[C@H](N)C(=O)NCC(=O)O`, for which the “approximate change … (log10)” value (Biolog plate: PM3, Biolog well: H4) was -0.322.

As for `C[C@H](N)C(=O)N[C@@H](Cc1cnc[nH]1)C(=O)O`, where the note is “Biolog plate: PM3, Biolog well: H5”, the “approximate change … (log10)” value was -0.258.

Take `NCC(=O)N[C@@H](CCC(=O)O)C(=O)O`: the “approximate change … (log10)” value (Biolog plate: PM3, Biolog well: H10) came out at 0.472.

Turning to `OC[C@@H](O)[C@@H](O)[C@H](O)[C@@H](O)CO` [D-Sorbitol], under “Biolog plate: PM1, Biolog well: B2”, the “approximate change … (log10)” value amounted to 1.61.
